Experimental data taken from PubChem BioAssay.
Active and inactive are the calls of the source. Unless noted, the rule behind the calls is not given here.

What was measured:
[1] = test system: XIP peptide (Xip251-270) binding; test: small-molecule binders of XIP peptide, primary screen, biochemical, small-molecule microarray, fluorescence 635/667 nm, 0.1 µg/mL protein (AID 1182); settings: fluorescent protein binding, 635 nm, higher = more signal, called active from +8 up or from −8 down
XIP peptide (Xip251-270) = test: small-molecule binders of XIP peptide, primary screen, biochemical, small-molecule microarray, fluorescence 635/667 nm, 0.5 µg/mL protein (AID 1183); settings: small-molecule microarray binding, fluorescence 635 nm; higher = more signal
[2] = Plasmodium falciparum growth inhibition, primary screen, strain 3D7, DAPI fluorescence, 100 nL (AID 1184);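 note: parasites grown inside human red blood cells in medium with human serum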; settings: P. falciparum 3D7 growth, 3 d, higher = more signal
[3] = target: Homeobox protein Hox-A13 (Mus musculus) (UniProt Q62424); test: inhibitors of HoxA13-DNA binding, primary screen, biochemical, fluorescence polarization, labeled oligonucleotide (AID 1185); settings: 15 min, higher = more signal, called active from +8 up or from −8 down
Homeobox protein Hox-A13 (Mus musculus), sequence (Q62424 whole entry, looked up): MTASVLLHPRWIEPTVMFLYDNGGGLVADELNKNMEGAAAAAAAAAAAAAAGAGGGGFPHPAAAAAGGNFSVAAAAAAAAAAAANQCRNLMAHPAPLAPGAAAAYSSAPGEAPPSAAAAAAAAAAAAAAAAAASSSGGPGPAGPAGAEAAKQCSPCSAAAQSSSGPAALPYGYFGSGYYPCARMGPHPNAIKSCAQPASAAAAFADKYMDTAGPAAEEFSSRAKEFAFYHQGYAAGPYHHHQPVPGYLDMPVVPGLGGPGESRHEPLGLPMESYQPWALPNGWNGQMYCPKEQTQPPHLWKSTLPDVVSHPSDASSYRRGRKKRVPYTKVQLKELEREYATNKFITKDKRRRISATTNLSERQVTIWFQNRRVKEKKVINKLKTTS

[4] = inhibitors of hydroxyurea-induced Chk1 phosphorylation, primary screen, imaging, HeLa, phospho-Chk1 antibody, percent positive cells (AID 1186); settings: hydroxyurea-induced phospho-Chk1 immunofluorescence imaging, higher = more signal
[5] = inhibitors of hydroxyurea-induced Chk1 phosphorylation, primary screen, imaging, HeLa, phospho-Chk1 nuclear intensity (AID 1187); settings: hydroxyurea-induced phospho-Chk1 immunofluorescence imaging, higher = more signal

COC(=O)[C@H](Cc1ccccc1)N1CC(/C=C/C2CC2)=C[C@H]1[C@H](O)Cc1ccccc1
composite z-score [1]: 0.444 (inactive) | composite z-score (XIP peptide (Xip251-270)): 0.337 | z-score [2]: -1.65 | z-score [3]: -5.54 (inactive) | z-score [4]: -0.45 (inactive) | z-score [5]: -0.749 (inactive)

COc1cc2c(cc1OC)CN(C(=O)[C@@H]1[C@H]3C(=O)O[C@H](c4ccccc4)[C@H](c4ccccc4)N3[C@H](c3ccc(OCCO)cc3)[C@@]13C(=O)Nc1ccccc13)CC2
composite z-score [1]: 0.675 (inactive) | composite z-score (XIP peptide (Xip251-270)): 0.742 | z-score [2]: -1.77 | z-score [3]: -8.07 (active) | z-score [4]: -0.118 (inactive) | z-score [5]: -0.256 (inactive)

C[C@H]1NC(=O)[C@@]23C(=O)N[C@@H](Cc4ccccc4)C2[C@H](C)[C@@]2(C)O[C@H]2C3/C=C/C/C=C\CNC(=O)[C@H](Cc2ccccc2)NC1=O (some centres not stated)
composite z-score [1]: 0.0017 (inactive) | composite z-score (XIP peptide (Xip251-270)): 0.424 | z-score [2]: -1.4 | z-score [3]: -7.15 (inactive) | z-score [4]: 0.116 (inactive) | z-score [5]: 0.368 (inactive)

COC(=O)[C@@]1(Cc2ccc(OC)cc2)[C@H]2c3cc(C(=O)N4CCCC4)n(Cc4c(-c5ccccc5)noc4C)c3C[C@H]2CN1C(=O)c1ccccc1
composite z-score [1]: 2.97 (inactive) | composite z-score (XIP peptide (Xip251-270)): 0.473 | z-score [2]: -1.3 | z-score [3]: -3.25 (inactive) | z-score [4]: -0.279 (inactive) | z-score [5]: -0.313 (inactive)

CC(C)C(CO)N1C(=O)[C@@H]2C3C(=O)OCCC/C=C\[C@H]3OC23C=CCN(C(C)(C)C)C(=O)[C@@H]13 (some centres not stated)
composite z-score [1]: -0.68 (inactive) | composite z-score (XIP peptide (Xip251-270)): -0.201 | z-score [2]: 1.16 | z-score [3]: -5.07 (inactive) | z-score [4]: 0.0464 (inactive) | z-score [5]: -0.0642 (inactive)

C=CC1c2cc(O)c(OC)cc2CCN1Cc1cc2c(cc1Br)OCO2 (configuration not stated)
composite z-score [1]: 1.31 (inactive) | composite z-score (XIP peptide (Xip251-270)): 0.962 | z-score [2]: -2.14 | z-score [3]: -5.73 (inactive) | z-score [4]: -0.103 (inactive) | z-score [5]: -0.0965 (inactive)

COCCCNC(=O)[C@@]1(Cc2ccccc2N=[N+]=[N-])N=C(c2ccc(OCCCO)cc2)O[C@H]1c1ccccc1
composite z-score [1]: 0.226 (inactive) | composite z-score (XIP peptide (Xip251-270)): 0.818 | z-score [2]: -2.49 | z-score [3]: -5.46 (inactive) | z-score [4]: 0.0251 (inactive) | z-score [5]: 0.285 (inactive)

O=C1NC(=O)C2C1C=CC(C(O)c1c(F)cccc1Cl)N2Nc1ccc(Cl)cc1Cl (configuration not stated)
composite z-score [1]: 0.831 (inactive) | composite z-score (XIP peptide (Xip251-270)): 0.709 | z-score [2]: -0.0027 | z-score [3]: -6.24 (inactive) | z-score [4]: 1.05 (inactive) | z-score [5]: 0.702 (inactive)

COC(=O)[C@@]1(Cc2ccccc2)[C@H]2c3cc(C(=O)N(C)C)n(CCc4ccc(O)c(OC)c4)c3C[C@H]2CN1C(=O)c1ccccc1
composite z-score [1]: 0.132 (inactive) | composite z-score (XIP peptide (Xip251-270)): -0.358 | z-score [2]: 0.692 | z-score [3]: -0.394 (inactive) | z-score [4]: 0.727 (inactive) | z-score [5]: 0.652 (inactive)

C=CCOC(=O)[C@H]1[C@@H]2C(=O)O[C@@H](c3ccccc3)[C@@H](c3ccccc3)N2[C@@H](c2ccc(OCCOC(=O)[C@H]3C[C@H]4C(=O)N[C@@H](CC(C)C)C(=O)N4[C@H]3c3cccc(OCCO)c3)cc2)[C@]12C(=O)Nc1ccc(I)cc12
composite z-score [1]: 0.124 (inactive) | composite z-score (XIP peptide (Xip251-270)): 0.694 | z-score [2]: -1.79 | z-score [3]: 0.344 (inactive) | z-score [4]: -0.592 (inactive) | z-score [5]: -1.19 (inactive)

COc1ccc([Si](C)(C)[C@@H]2[C@@H](CC(=O)N3Cc4ccccc4C[C@H]3CO)O[C@]3(C(=O)N(C)c4ccccc43)[C@H]2C)cc1
composite z-score [1]: 0.176 (inactive) | composite z-score (XIP peptide (Xip251-270)): 0.773 | z-score [2]: -2.74 | z-score [3]: -6.03 (inactive) | z-score [4]: -1.6 (inactive) | z-score [5]: -0.901 (inactive)

CCOC(=O)C1CCCCN1 (configuration not stated)
composite z-score [1]: -0.679 (inactive) | composite z-score (XIP peptide (Xip251-270)): -0.0839 | z-score [2]: 1.57 | z-score [3]: 0.65 (inactive) | z-score [4]: 0.0889 (inactive) | z-score [5]: 0.0121 (inactive)

O=C1O[C@H](c2ccccc2)[C@H](c2ccccc2)N2[C@H]1[C@@H](C(=O)O)[C@]1(C(=O)Nc3ccc(C#CC4=CCCCC4)cc31)[C@H]2c1ccc(O)cc1
composite z-score [1]: 0.406 (inactive) | composite z-score (XIP peptide (Xip251-270)): 0.617 | z-score [2]: -0.628 | z-score [3]: -5.74 (inactive) | z-score [4]: -0.0146 (inactive) | z-score [5]: -0.19 (inactive)

O=C1C2C=CC(C(O)c3ccccc3)N(Nc3ccccc3F)C2C(=O)N1c1ccccc1 (configuration not stated)
composite z-score [1]: 1.07 (inactive) | composite z-score (XIP peptide (Xip251-270)): 0.726 | z-score [2]: 0.199 | z-score [3]: -3.79 (inactive) | z-score [4]: 0.237 (inactive) | z-score [5]: 0.0511 (inactive)

C=CCN1C(=O)[C@@]2(CCS(=O)(=O)c3ccccc3)N=C(c3ccc(OCCCO)cc3)O[C@H]2c2ccccc21
composite z-score [1]: 0.404 (inactive) | composite z-score (XIP peptide (Xip251-270)): 0.713 | z-score [2]: -2.05 | z-score [3]: -2.47 (inactive) | z-score [4]: -0.477 (inactive) | z-score [5]: -0.37 (inactive)

C=CCN1Cc2ccccc2[C@H]2OC(c3ccc(OCCCO)cc3)=N[C@@]2(CC=C)C1=O
composite z-score [1]: 0.808 (inactive) | composite z-score (XIP peptide (Xip251-270)): 0.746 | z-score [2]: -2.15 | z-score [3]: -3.06 (inactive) | z-score [4]: -0.39 (inactive) | z-score [5]: -0.0236 (inactive)

COc1ccc(CCN2C(=O)[C@@]3(Cc4ccccc42)c2ccccc2C(=O)N(Cc2ccccc2OC)[C@H]3c2ccc(CO)cc2)cc1
composite z-score [1]: -0.22 (inactive) | composite z-score (XIP peptide (Xip251-270)): 0.425 | z-score [2]: -1.39 | z-score [3]: -0.208 (inactive) | z-score [4]: -0.154 (inactive) | z-score [5]: 0.0689 (inactive)

O=C1C[C@@](C(=O)NCCN2CCOCC2)(c2ccc([N+](=O)[O-])cc2)[C@@H](c2ccc(CO)cc2I)N1C1CCCCC1
composite z-score [1]: -0.026 (inactive) | composite z-score (XIP peptide (Xip251-270)): 0.588 | z-score [2]: -1.37 | z-score [3]: -5.37 (inactive) | z-score [4]: 0.0213 (inactive) | z-score [5]: 0.245 (inactive)

CCOC(=O)C1=CC[C@@H](c2ccc(OCc3ccccc3)c(OC)c2)N(S(=O)(=O)c2ccc(C)cc2)[C@H]1c1ccc(SC)cc1
composite z-score [1]: 0.56 (inactive) | composite z-score (XIP peptide (Xip251-270)): 0.569 | z-score [2]: -2.05 | z-score [3]: 1.81 (inactive) | z-score [4]: -0.387 (inactive) | z-score [5]: -0.768 (inactive)

COc1ccc(C(O)C2C=CC3C(=O)N(c4ccccc4)C(=O)C3N2Nc2ccc([N+](=O)[O-])cc2)cc1 (configuration not stated)
composite z-score [1]: 0.584 (inactive) | composite z-score (XIP peptide (Xip251-270)): 0.797 | z-score [2]: -0.906 | z-score [3]: -3.98 (inactive) | z-score [4]: 0.895 (inactive) | z-score [5]: -0.355 (inactive)

CC(C)(C)N1CC=CC23O[C@@H]4C=CCCOC(=O)C4[C@H]2C(=O)N(CCO)[C@@H]3C1=O (some centres not stated)
composite z-score [1]: -0.692 (inactive) | composite z-score (XIP peptide (Xip251-270)): -0.421 | z-score [2]: -0.175 | z-score [3]: -4.92 (inactive) | z-score [4]: 0.0024 (inactive) | z-score [5]: -0.528 (inactive)

COc1ccc([Si](C)(C)[C@@H]2[C@@H](CC(=O)N3Cc4ccccc4C[C@H]3CO)O[C@]3(C(=O)N(Cc4cccc(N5C(=O)c6cccc7cccc5c67)c4)c4ccccc43)[C@H]2C)cc1
composite z-score [1]: 1.26 (inactive) | composite z-score (XIP peptide (Xip251-270)): 0.574 | z-score [2]: -2.59 | z-score [3]: -1.47 (inactive) | z-score [4]: 0.115 (inactive) | z-score [5]: -0.0849 (inactive)

O=C1N(Cc2ccccc2)Cc2ccccc2[C@@H]2OC(c3ccc(OCCCO)cc3)=N[C@]12CCS(=O)(=O)c1ccccc1
composite z-score [1]: 0.0667 (inactive) | composite z-score (XIP peptide (Xip251-270)): 0.736 | z-score [2]: -2.17 | z-score [3]: 0.722 (inactive) | z-score [4]: -0.0608 (inactive) | z-score [5]: 0.268 (inactive)

C=C(/C(=C/C[C@@H](OC(C)=O)c1cccc(OCCO)c1)c1cc(C(=O)OC)ccc1OC)C(C)C
composite z-score [1]: -0.139 (inactive) | composite z-score (XIP peptide (Xip251-270)): 0.567 | z-score [2]: -3.06 | z-score [3]: -5.59 (inactive) | z-score [4]: -0.541 (inactive) | z-score [5]: -0.42 (inactive)

CN1C(=O)C2C=CC(C(O)c3cccc4ccccc34)N(N3CCCCC3)C2C1=O (configuration not stated)
composite z-score [1]: 0.356 (inactive) | composite z-score (XIP peptide (Xip251-270)): 0.749 | z-score [2]: 0.83 | z-score [3]: -4.64 (inactive) | z-score [4]: 0.906 (inactive) | z-score [5]: 0.271 (inactive)

COCCOC(=O)N1C(=O)[C@@]2(c3cc(C#CC4=CCCCC4)ccc31)[C@H](C(=O)N1CCCCCCC1)[C@H]1C(=O)O[C@H](c3ccccc3)[C@H](c3ccccc3)N1[C@@H]2c1ccc(O)cc1
composite z-score [1]: 0.179 (inactive) | composite z-score (XIP peptide (Xip251-270)): 0.695 | z-score [2]: -1.72 | z-score [3]: 2.25 (inactive) | z-score [4]: -0.525 (inactive) | z-score [5]: -0.932 (inactive)

CC(C)(C)OC(=O)CC[C@@]1(C(=O)NCc2ccccc2)N=C(c2ccc(OCCCO)cc2)O[C@@H]1c1ccccc1N=[N+]=[N-]
composite z-score [1]: -0.208 (inactive) | composite z-score (XIP peptide (Xip251-270)): 0.759 | z-score [2]: -2.1 | z-score [3]: -1.44 (inactive) | z-score [4]: -0.347 (inactive) | z-score [5]: 0.14 (inactive)
